From PubChem BioAssay AID504848 (National Center for Advancing Translational Sciences (NCATS), 2011)
In all, about 2,300 compounds went through this assay and about 1,400 (61%) were called active. Another 29% or so got no clear call; they are omitted. The call rests on the fitted dose curve; in most records, active means well fitted inhibition curve with a large enough effect; inconclusive means small, poorly fitted or top-dose-only effect, or effect the other way; inactive means no such curve, though single readings can be large or run the other way. The set was probably picked from earlier hits. This is one part of the list.

Assay: Confirmation screen for delayed death inhibitors of the malarial parasite plastid, 96 hour incubation; further: nearly all actives have a fitted effect of over 60% in size
Details: P. falciparum luciferase growth in erythrocytes; series mostly up to 28.7 µM
In short: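 Two-generation (96 h, 37 C) exposure of P. falciparum carrying an integrated firefly luciferase reporter in erythrocytes, 0.1% parasitemia and 2% hematocrit final, Albumax-supplemented RPMI. Luminescence decrease measures growth inhibition.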
Potency means the concentration at half of the fitted maximal effect.

| Compound | Potency |
| --- | --- |
| Cc1cccc(-n2c(C)cc(/C=N\NC(=O)c3cccs3)c2C)c1 | 12.6 µM (active) |
| CCOC(=O)Cn1nnnc1C(CC)N(Cc1cccs1)Cc1cc2ccc(OC)cc2[nH]c1=O (stereo not given) | 12.6 µM (active) |
| Cc1ccc(S(=O)(=O)Nc2cccc3ncccc23)s1 | 3.98 µM (active) |
| COc1ccc(C)c2sc(NC(=O)CCS(=O)(=O)c3ccccc3)nc12 | inactive |
| CC1CCC(NC(=O)CN(C)S(=O)(=O)c2ccc3c(c2)c(=O)n(C)c(=O)n3C)CC1 (stereo not given) | 3.98 µM (active) |
| COc1ccc(C(C)(C)C)cc1NC(=O)c1[nH]c(C)c(C(C)=O)c1C | 4.47 µM (active) |
| COc1ccc(NC(=O)c2ccc(CN3CCN(c4ccccc4)CC3)cc2)cc1OC | 12.6 µM (active) |
| CC(=O)N1CCc2cc(S(=O)(=O)NCCC(=O)N3CCN(c4ccccn4)CC3)ccc21 | 7.94 µM (active) |
| COc1ccc(/C=C2\N=C(SC)N(c3ccccc3OC)C2=O)cc1 | 12.6 µM (active) |
| Cc1ccc(-n2c(Cl)c(Cl)nc(Cl)c2=O)cc1 | 11.2 µM (active) |
| Cc1cccc(C)c1N1CCN(C(=O)c2ccc3c(c2)OCO3)CC1 | 12.6 µM (active) |
| N#Cc1ccccc1S(=O)(=O)N1CCC(C(=O)NCc2ccccc2CN2CCCC2)CC1 | 14.1 µM (active) |
| CN(C(=O)CN1C(=O)CCSc2ccc(S(=O)(=O)N3CCCC3)cc21)c1ccccc1 | 7.94 µM (active) |
| CCOC(=O)c1ccc2c(c1)n(CC)c(/C=C/N(C)c1ccccc1)[n+]2CC | 0.0891 µM (active) |
| O=C(Nc1ccccc1)N1CCC(O)(c2cccc(C(F)(F)F)c2)CC1 | 12.6 µM (active) |
| C/C(=N\NC(=O)c1cccc(S(=O)(=O)N2CCOCC2)c1)c1ccc(O)cc1 | 1 µM (active) |
| CC[C@H]1OC(=O)[C@H](C)[C@@H](O[C@H]2C[C@@](C)(OC)[C@@H](O)[C@H](C)O2)[C@H](C)[C@@H](O[C@@H]2O[C@H](C)C[C@H](N(C)C)[C@H]2O)[C@](C)(O)C[C@@H](C)CN(C)[C@H](C)[C@@H](O)[C@]1(C)O | 0.631 µM (active) |
| CN(C)C1(CNC(=O)C2CCC(=O)N(Cc3ccc(Cl)cc3)C2)CCCCC1 (stereo not given) | 5.62 µM (active) |
| O=C(Nc1ccc2c(c1)CCCN2C(=O)c1ccco1)c1cc([N+](=O)[O-])ccc1Cl | 14.1 µM (active) |
| Cc1cccc(N2CCN(S(=O)(=O)c3ccc4c(c3)NC(=O)CO4)CC2)c1C | 11.2 µM (active) |
| O=C(Nc1ccc(S(=O)(=O)NCc2ccco2)cc1)c1ccc2ccccc2n1 | 12.6 µM (active) |
| O=C1/C(=C/c2ccccc2F)SC(=S)N1CC(=O)N1CCCCC1c1cccnc1 (stereo not given) | 10 µM (active) |
| Cc1ccc(OCCSCc2nnc(NC(=O)Nc3cccc(Cl)c3)s2)cc1 | 2 µM (active) |

| Compound | Potency |
| --- | --- |
| CS(=O)(=O)Nc1ccc(C2=NN(C(=O)c3ccco3)C(c3ccc(F)cc3)C2)cc1 (stereo not given) | 10 µM (active) |
| Cc1cc2nsnc2c(S(=O)(=O)N2CCN(C)CC2)c1C | inactive |
| C/C(=N\NC(=S)NCC(C)(C)C)c1cc(F)cc(F)c1O | 11.2 µM (active) |
| CCCC(=O)N=C1SC2CS(=O)(=O)CC2N1c1ccc(CC)cc1 (stereo not given) | 14.1 µM (active) |
| O=C(Nc1cccc(Br)c1)c1ccc2snnc2c1 | inactive |
| C#CCOCCOCCOCCNc1nc(N2CCN(C(=O)Cn3cc(CC(C)O)nn3)CC2)nc(N2CCN(C(=O)[C@H]([C@@H](C)CC)n3cc(CCCN=C(N)N)nn3)CC2)n1 (stereo not given in full) | 1 µM (active) |
| CN(CCCN1c2ccccc2CCc2ccccc21)CC(=O)c1ccc(Cl)cc1 | 12.6 µM (active) |
| CC[C@@H](C)C(NC(=O)OC(C)(C)C)c1cn([C@@H](CCCCNC(=O)OC(C)(C)C)C(=O)N2CCN(C(=O)OC(C)(C)C)CC2)nn1 (stereo not given in full) | 1.26 µM (active) |
| O=S(=O)(c1ccc(F)cc1)N1CCN(c2nc(-c3ccc(F)cc3)cs2)CC1 | 11.2 µM (active) |
| Cc1ccccc1-n1nc2c(c1NC(=O)C1CCCC1)CS(=O)(=O)C2 | inactive |
| O=[N+]([O-])c1ccc(-c2c(-c3ccccc3)ncc3ccc(F)cc23)cc1 | 12.6 µM (active) |
| CC1CN(c2nc(-c3ccc(Br)cc3)nnc2-c2ccccc2)CC(C)N1 (stereo not given) | 2.82 µM (active) |
| Cn1c(=O)c([N+](=O)[O-])c(-n2ccnc2)c2ccccc21 | 14.1 µM (active) |
| Cc1cccc2cc3c(nc12)SC(=NCC1CCCO1)N(Cc1ccco1)C3 (stereo not given) | 2 µM (active) |
| C/C=C(\C)C(=O)NCCN1C2=NC[C@H](Cc3ccccc3)N2C[C@H]1Cc1ccc(O)cc1 | 3.55 µM (active) |
| CC(C)(CNC(=O)/C=C/c1ccc(F)cc1)CNC(=O)/C=C/c1ccc(F)cc1 | 8.91 µM (active) |
| COc1ccc(/C=N/NC(=O)c2cc(-c3ccccc3)nc3ccccc23)cc1O | inactive |
| N#Cc1ncc(-c2ccc3c(c2)OCCOCCOCCOCCOCCO3)nc1C#N | 12.6 µM (active) |
| COCCn1c(SC(C)C(=O)Nc2ncc(Cl)cc2Cl)nc2ccccc21 (stereo not given) | 15.8 µM (active) |
| Cc1ccc(C)c(N2CCN(S(=O)(=O)c3ccc4c(c3)NC(=O)CS4)CC2)c1 | 8.91 µM (active) |
| CCc1ccc(/C=N/n2c(C)cc(C)c(C#N)c2=O)cc1 | 6.31 µM (active) |
| Cc1ccc(NS(=O)(=O)c2ccc(-c3cnc(C4CC4)o3)cc2)c(C)c1 | 7.08 µM (active) |
| CCOC(=O)C[n+]1c(C)ccc2c1CCC2 | 12.6 µM (active) |

| Compound | Potency |
| --- | --- |
| COC(=O)C1=CN(Cc2ccc(F)cc2)C=C(C(=O)OC)C1c1ccc(O)c(OC)c1 | 10 µM (active) |
| COc1ccc(CN2CCN(C(=O)c3ccc(CNS(=O)(=O)c4ccc(C)cc4)cc3)CC2)c(OC)c1OC | 11.2 µM (active) |
| CCOC(=O)[C@H]1[C@H]2COc3cc(OC)ccc3[C@@H]2N2C(=O)N(c3ccc(Cl)cc3)C(=O)[C@@]12C | inactive |
| COc1ccc(C)cc1S(=O)(=O)Nc1cccc(-c2ccc(N3CCCCCC3)nn2)c1 | 10 µM (active) |
| COc1ccc(Cl)cc1NC(=O)C1Cc2cc(S(=O)(=O)N3CCCC3)ccc2N1C(C)=O (stereo not given) | 11.2 µM (active) |
| Brc1c(CSc2nc3ccccc3s2)nc2ncccn12 | 6.31 µM (active) |
| Cc1ccccc1OCC(=O)NCCC1=CCCCC1 | inactive |
| CNC(=S)N(CCc1c(C)[nH]c2ccc(C)cc12)Cc1cc(OC)c(OC)c(OC)c1 | 11.2 µM (active) |
| Cc1cccc(N(C)C(=O)CN(C)S(=O)(=O)c2ccc3c(c2)c(=O)n(C)c(=O)n3C)c1 | 12.6 µM (active) |
| CCOc1ccccc1C(=O)NCC(=O)NCCc1ccc(S(N)(=O)=O)cc1 | inactive |
| O=C(COc1ccccc1Cl)NC(=S)N1CCc2ccccc21 | 14.1 µM (active) |
| O=[N+]([O-])c1cccc(-c2c[n+]3c(n2-c2ccccc2)SCC3)c1 | 1.78 µM (active) |
| O=C(Nc1ccc(N2CCCCC2)c(Cl)c1)c1cccnc1 | 12.6 µM (active) |
| Cc1cccc(C)c1OCCn1nc(C(=O)O)c2ccccc2c1=O | inactive |
| CCOc1cc(/C=C2\COc3ccccc3C2=O)ccc1OCC(=O)N(C)C | 12.6 µM (active) |
| CC1=Nc2cc(C(=O)N3CCCC3)ccc2Sc2ccc(C)cc21 | 0.891 µM (active) |
| CCC(CC)COC(=O)C1=C(C)NC(=O)NC1c1ccccc1Br (stereo not given) | 10 µM (active) |
| COc1cc(/C=C/C(=O)c2ccc(C)cc2)ccc1OCC#N | 12.6 µM (active) |
| CCOC(=O)C1(CCc2ccccc2)CCN(Cc2ccccn2)CC1 | 2.51 µM (active) |
| O=C(Nc1ccccc1C(F)(F)F)N1CCN(c2ccc3nnc(-c4ccc(F)cc4)n3n2)CC1 | 3.98 µM (active) |
| O=C(Nn1c(-c2ccccc2)nc2ccccc2c1=O)c1ccco1 | inactive |
| Cc1nn(C)c(C)c1C(C)NC(=O)c1ccc(OC2CCN(Cc3ccccn3)CC2)cc1 (stereo not given) | inactive |
| CC(C)(C)c1ccc(C(O)CCCN2CCC(C(O)(c3ccccc3)c3ccccc3)CC2)cc1 (stereo not given) | 11.2 µM (active) |

| Compound | Potency |
| --- | --- |
| Cc1ccc(NC(=O)C(=Cc2ccc(C(=O)O)cc2)C(=O)Nc2ccc(C)cc2C)c(C)c1 | 6.31 µM (active) |
| CCOc1ccc2c(c1)sc(N)[n+]2Cc1cc(C)cc2cccnc12 | 3.98 µM (active) |
| CCCCNC(=O)c1ccc(CS(=O)(=O)c2cccc(C(F)(F)F)c2)o1 | inactive |
| CCCC(=O)Nc1nnc(CC(=O)N2CCCC2)s1 | inactive |
| Cc1ccc(NC(=O)c2nnn(CC(=O)Nc3ccc4c(c3)OCO4)c2N)cc1C | inactive |
| Cc1c(NC(=O)c2ccc(Cl)c(S(=O)(=O)N3CCCCC3)c2)c(=O)n(-c2ccccc2)n1C | 10 µM (active) |
| COc1ccccc1N1CCN(CCCCN2C(=O)C3CCCCN3C2=O)CC1 (stereo not given) | 12.6 µM (active) |
| CN(C)c1ccc2nc3ccc(=[N+](C)C)cc-3sc2c1 | 0.0631 µM (active) |
| C(=N\N(c1ccccc1)c1ccccc1)/c1ccccn1 | inactive |
| CN(Cc1ccccc1Cl)C(=O)C1CCC(=O)N(CCc2cccc(F)c2)C1 (stereo not given) | 7.94 µM (active) |
| CSc1ccc(C2c3[nH]c4ccccc4c3CCN2C(=O)c2ccnn2C)cc1 (stereo not given) | 3.98 µM (active) |
| CC(=O)NCCC(=O)Nc1cc(S(=O)(=O)N2CCOCC2)ccc1Oc1ccccc1 | 10 µM (active) |
| Cc1ccnc(NCc2cccc3ccccc23)c1 | 10 µM (active) |
| C=CCNC(=O)c1onc(CSc2ccc(C(C)C)cc2)c1C(=O)O | inactive |
| Cc1ccc(S(=O)(=O)N(CC(=O)NCc2ccco2)c2ccccc2C)cc1 | 11.2 µM (active) |
| Cc1ccc(NC(=O)CN2C(=O)S/C(=C\c3ccccn3)C2=O)cc1C | inactive |
| O=C(c1ccc2c(=O)n3c(nc2c1)CCCCC3)N1CCN(c2ccc([N+](=O)[O-])cc2)CC1 | 6.31 µM (active) |
| ClC(/C=N/n1cnnc1)=C/c1ccccc1 | 10 µM (active) |
| Cc1c(NC(=S)NC(=O)C(C)(C)C)c(=O)n(-c2ccccc2)n1C | inactive |
| Cn1cc([N+](=O)[O-])c(C(=O)Nc2nccs2)n1 | inactive |
| Cc1cc(F)ccc1S(=O)(=O)Nc1ccccc1C(=O)Nc1ccccc1-c1nc2ccccc2[nH]1 | 4.47 µM (active) |
